Results from PubChem BioAssay (NCATS).
Results filed as inconclusive are left out. The source made the active and inactive calls. Calls follow the shape of the full dose curve.

experiment: Primary qHTS to identify inhibitors of SARS-CoV-2 cell entry (AID 1645846); details: SARS-CoV-2 pseudovirus cell entry assay, luminescence; activity change, negative = inhibition: at 57.1 µM (top of the series) unless noted; also: nearly all actives have a fitted effect of over 45% in size
How it was run: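 Luminescence readout (Bright-Glo luciferase) 48 h after pseudoparticle addition. HEK293-ACE2 cells, 1500/well; compound pre-incubation 1 h; Normalized to spike PP and bald PP.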
Potency is read from the fitted curve at half-maximal effect.

SMILES | Potency | activity change, negative = inhibition
CN(Cc1ccc(/C=C/C(=O)NO)cc1)CC12CC3CC(CC(C3)C1)C2 | 5.01 µM (active) | –
Cc1c(CN2CCC(Nc3ncnc4sc(CC(F)(F)F)cc34)CC2)ccc2c1cc(C#N)n2Cc1cn[nH]c1 | 8.91 µM (active) | –
C=CC(=O)Nc1ccc(F)c(-c2ncnc3[nH]cc(C(=O)OCC)c23)c1 | inactive | –
CCC(=C/[C@H](C)C/C=C/C(C)=C/[C@@H](C)C(=O)[C@@H](C)[C@H](O)[C@@H](C)C/C(C)=C/C(=O)O)/C=C/[C@@H]1OC(=O)C=C[C@@H]1C | – | -94.2%
CNC(=O)CCc1cc(-c2ccc(-c3ccc(C(F)(F)F)cc3)cc2)n(-c2ccc(N3CCNCC3)cc2)n1 | – | -95.7%
Cn1cc(-c2cnn3c(N)c(Br)c([C@@H]4CCCNC4)nc23)cn1 | 35.5 µM (active) | –
C=CC(=O)Nc1cccc(C)c1Nc1ncc2cc(-c3c(Cl)c(OC)cc(OC)c3Cl)ccc2n1 | – | -95%
COc1cc([C@@H]2c3cc4c(cc3[C@@H](O[C@@H]3O[C@@H]5CO[C@@H](c6cccs6)O[C@H]5[C@H](O)[C@H]3O)[C@H]3COC(=O)[C@H]23)OCO4)cc(OC)c1O | – | -96.2%
Cc1cc2c(F)c(Oc3ncnn4cc(OCC(C)OC(=O)C(C)N)c(C)c34)ccc2[nH]1 (configuration not stated) | 11.2 µM (active) | –
O=C(O)c1ccccc1-c1ccc(/C=c2\sc3nc4cc(Br)cnc4n3c2=O)o1 | – | -1.33% [at 27.1 µM]
COc1cc2c(NC3CCN(CC4CCCCC4)CC3)nc(N3CCCN(C(C)C)CC3)nc2cc1OCCCN1CCCCC1 | 3.16 µM (active) | –
Cc1cc(CS(=O)(=O)c2ccccc2)cc(OCc2ccc(CN3CCC[C@@H]3CO)cc2)c1 | 12.6 µM (active) | –
C=CC(=O)Nc1cccc(Nc2nc(Nc3ccc(Oc4ccnc(C(=O)NC)c4)cc3)ncc2F)c1 | 22.4 µM (active) | –
CC(C)NC(=O)COc1cccc(-c2nc(Nc3ccc4[nH]ncc4c3)c3ccccc3n2)c1 | – | -14.8%
C[C@H]1O[C@H](O[C@H]2[C@H](O)[C@@H](O)[C@@H](O[C@H]3[C@H](O)[C@@H](O)C(O)O[C@@H]3CO)O[C@@H]2CO)[C@H](O)[C@@H](O)[C@@H]1N[C@H]1C=C(CO)[C@@H](O)[C@H](O)[C@H]1O (some centres not stated) | – | -16.5%
CNC(=O)Cn1cc(-c2ccc3c(c2)C(F)CC32NC(=O)N(CC(=O)N(Cc3ccc(F)cc3)C(C)C(F)(F)F)C2=O)cn1 (configuration not stated) | – | -52.5%

SMILES | Potency | activity change, negative = inhibition
O=C(CCCCCCNC(=O)c1cnc(N(c2ccccc2)c2ccccc2Cl)nc1)NO | – | 2.82%
Fc1cccc(-n2cnc3c(NCc4nc5c(F)c(F)ccc5[nH]4)nc(N4CCOCC4)nc32)c1 | – | -62.7%
COC1=C2C[C@H](C)C[C@H](OC)[C@H](O)[C@@H](C)/C=C(/C)[C@H](OC(N)=O)[C@@H](OC)/C=C\C=C(\C)C(=O)NC(=CC1=O)C2=O | inactive | –
Nc1nc(N)c2nc(-c3cccc(Cl)c3)c(N)nc2n1 | – | 1.13%
COc1ccc2[nH]c(S(=O)Cc3ncc(C)c(OC)c3C)nc2c1 (configuration not stated) | – | -98.9%
O=C(O)c1ccc(CN2CCC(CN[C@@H]3C[C@H]3c3ccccc3)CC2)cc1 | inactive | –
CCNCCc1ccc(CN(CC)c2cc(OC)ccc2[C@@H]2CCc3cc(O)ccc3C2)cc1 | 31.6 µM (active) | –
COc1ccnc2[nH]cc(C(=O)C(=O)N3CCN(C(=O)c4ccccc4)C[C@H]3C)c12 | – | -5.46%
COC1CCC(N2C(=O)CNc3ncc(-c4ccc(C(C)(C)O)nc4)nc32)CC1 (configuration not stated) | 15.8 µM (active) | –
Cc1nc2ccc(C(=O)N3CCC4(CC3)CC(=O)c3c(cnn3C(C)C)C4)cc2[nH]1 | 14.1 µM (active) | –
Cc1ccc(S(=O)(=O)Nc2cc(-c3ccc(C#N)s3)ccc2C)cc1 | – | -92%
NS(=O)(=O)NCCNc1nonc1C(=Nc1ccc(F)c(Br)c1)NO | – | -14.4%
COc1ccc([C@@H](O)[C@@H](C)Oc2ccc([C@H]3O[C@H](c4ccc(O[C@H](C)[C@H](O)c5ccc(OC)c(OC)c5)c(OC)c4)[C@H](C)[C@H]3C)cc2OC)cc1OC | – | -95.6%
C=CCN(/C=C1\C(=O)O[C@@H](COC)[C@]2(C)C1=C(O)C(=O)C1=C2[C@@H](OC(C)=O)C[C@]2(C)C(=O)CC[C@H]12)CC=C | inactive | –
NC(=O)[C@H]1CCS[C@@H]2C[C@]3(CCCN3C(=O)Cc3ccc(NC(=O)COc4ccc(Cl)cc4Cl)cc3)C(=O)N12 | 25.1 µM (active) | –
Cc1[nH]c2ccccc2c1CCNCc1ccc(/C=C/C(=O)NO)cc1 | inactive | –
